# Results published in PubChem BioAssay AID2751 (The Scripps Research Institute Molecular Screening Center, 2010).
# The campaign covered roughly 320,000 compounds. About 2,200 (0.69%) were called active. Rule as the data show it: active = inhibition above about 43%; inactive = the rest. Only a selection was taken, and actives are over-represented in it overall.
# Biological target: Prolyl endopeptidase-like (Homo sapiens) (UniProt Q4J6C6)
# Test: human PREPL activity-probe blockers – biochemical, fluorescence polarization, primary screen (AID 2751);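 also: 0% = enzyme with DMSO and 100% = wells lacking enzyme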
# Conditions: recombinant PREPL, fluorescence polarization activity-based probe; at 5.96 µM; hits give high values
# Prolyl endopeptidase-like (Homo sapiens), sequence (Q4J6C6 whole entry, looked up): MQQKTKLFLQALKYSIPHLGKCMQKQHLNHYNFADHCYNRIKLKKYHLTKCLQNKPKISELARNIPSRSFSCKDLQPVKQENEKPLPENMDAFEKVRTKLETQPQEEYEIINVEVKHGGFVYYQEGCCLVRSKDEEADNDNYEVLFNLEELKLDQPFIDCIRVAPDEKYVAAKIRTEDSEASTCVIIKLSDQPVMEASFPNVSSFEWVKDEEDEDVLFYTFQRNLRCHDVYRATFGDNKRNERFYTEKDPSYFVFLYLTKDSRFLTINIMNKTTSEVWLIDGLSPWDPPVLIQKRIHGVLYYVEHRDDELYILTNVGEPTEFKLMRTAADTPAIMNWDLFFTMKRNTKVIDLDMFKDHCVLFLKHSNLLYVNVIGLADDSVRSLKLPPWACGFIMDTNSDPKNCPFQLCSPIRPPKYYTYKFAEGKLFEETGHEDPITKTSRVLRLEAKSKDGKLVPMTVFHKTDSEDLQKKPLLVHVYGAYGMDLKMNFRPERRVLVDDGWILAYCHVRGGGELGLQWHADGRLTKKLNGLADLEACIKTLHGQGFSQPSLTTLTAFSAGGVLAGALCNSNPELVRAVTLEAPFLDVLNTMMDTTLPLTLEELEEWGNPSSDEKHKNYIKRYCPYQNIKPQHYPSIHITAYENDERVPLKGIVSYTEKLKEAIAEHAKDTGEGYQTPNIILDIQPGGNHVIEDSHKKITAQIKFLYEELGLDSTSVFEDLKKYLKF
row,SMILES,inhibition
1,Cc1nc2ccccn2c1P(=S)(N1CCCCC1)N1CCCCC1,-7.5% (inactive)
2,COC(=O)N(c1ccc(OC)cc1)P1(=S)OCCC(C)O1 (stereo not given),8.63% (inactive)
3,CCN(CC)C(=O)c1ccc(NC(=O)c2cc(-n3cnnc3)ccc2Cl)cc1,15.1% (inactive)
4,O=C(NCC(c1cccnc1)N1CCN(c2ccccc2)CC1)Oc1ccccc1 (stereo not given),46.3% (active)
5,COc1ccc(C2NCc3ccc4c(c3-n3cccc32)OCO4)cc1OC (stereo not given),-15.2% (inactive)
6,O=C(O)C1CSC(c2cccnc2)N1 (stereo not given),3.28% (inactive)
7,COc1ccccc1N1CCN(C(CNC(=O)Oc2ccccc2)c2cccnc2)CC1 (stereo not given),1.24% (inactive)
8,Cn1c(O)c(C=NCCCC(=O)O)c(=O)n(C)c1=O,-8.04% (inactive)
9,COc1ccc2[nH]c3c(c2c1)CCN[C@H]3C,48.8% (active)
10,N[C@@H](Cc1c[nH]c2ccccc12)c1nnc(SCc2c(F)cccc2Cl)o1,2.17% (inactive)
11,CCOc1cccc(=NC2CCCCC2)c2c(C)[nH]c(C)c12,52.1% (active)
12,CCOc1ccc(-c2cc(C)[n+](CCN(CC)CC)c(-c3ccc(OCC)cc3)c2)cc1,10.9% (inactive)
13,Cc1c(Oc2cc(NN3CCCCC3)c([N+](=O)[O-])cc2[N+](=O)[O-])cccc1[N+](=O)[O-],4.76% (inactive)
14,COC(=O)C(c1ccccc1)N1CCCCCC1 (stereo not given),1.34% (inactive)
15,O=C(N/N=C/c1c(O)n(C2CC2)c(=S)[nH]c1=O)c1ccccc1Cl,-3.24% (inactive)
